Laboratory results published in the supplement of paper PMC12494721.
Where a name gives a salt, the structure may show the parent alone.

Key:
Details in all cases: incubation time: 27 h, anaerobic, 37 °C;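 for the amine columns active = adjusted P below 0.05 in both replicates with a change the same way and a mean fold change under 0.8 or over 1.25; inactive = the rest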
[1] = system: Clostridium sporogenes DSM 1664; assay: growth (OD595) fold change vs plate DMSO controls (fold change (ratio)); higher = more growth
In short: (§1)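 Anaerobic mGAM cultures in 96-well plates were grown for 27 h at 37 °C, and absorbance was then read at 595 nm. After blank and compound background correction with 20 µM compound solutions in water, a calibration factor of 5 gave OD. Growth is the fold change relative to the median of each plate's DMSO controls. Values are means of 2 biological replicates, with fold changes above 1.5 set to NA.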

[2] = system: Escherichia coli IAI1; assay: as above
In short: as §1

[3] = system: Klebsiella aerogenes DSM 30053; assay: as above
In short: as §1

[4] = system: Ruminococcus gnavus DSM 108212; assay: as above
In short: as §1

[5] = system: Klebsiella aerogenes DSM 30053; assay: fold change of Histamine concentration vs plate DMSO controls (fold change (ratio)); higher = more amine produced, active = hit call of the paper (significant change in both replicates, either direction)
In short: (§2)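 Amines were quantified by LC–triple-quadrupole MS in dynamic MRM mode against external calibration curves, with drift correction within each batch. The samples were whole anaerobic mGAM cultures of four gut bacterial strains, grown for 27 h at 37 °C in 80 µL wells and extracted with cold acetonitrile/methanol with 0.1% formic acid, then centrifuged. Values are reported as fold change over DMSO controls on the same plate. The mean of 2 biological replicates is given.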

[6] = system: Clostridium sporogenes DSM 1664; assay: fold change of Tryptamine concentration vs plate DMSO controls (fold change (ratio)); higher = more amine produced, active = hit call of the paper (significant change in both replicates, either direction)
In short: as §2

[7] = system: Ruminococcus gnavus DSM 108212; assay: as above
In short: as §2

[8] = system: Escherichia coli IAI1; assay: fold change of Putrescine concentration vs plate DMSO controls (fold change (ratio)); higher = more amine produced, active = hit call of the paper (significant change in both replicates, either direction)
In short: as §2

[9] = system: Klebsiella aerogenes DSM 30053; assay: as above
In short: as §2

[10] = system: Escherichia coli IAI1; assay: fold change of Cadaverine concentration vs plate DMSO controls (fold change (ratio)); higher = more amine produced, active = hit call of the paper (significant change in both replicates, either direction)
In short: as §2

[11] = system: Klebsiella aerogenes DSM 30053; assay: as above
In short: as §2

[12] = system: Ruminococcus gnavus DSM 108212; assay: fold change of 2-Phenylethylamine concentration vs plate DMSO controls (fold change (ratio)); higher = more amine produced, active = hit call of the paper (significant change in both replicates, either direction)
In short: as §2

SMILES	growth [1]	growth [2]	growth [3]	growth [4]	fold change of Histamine concentration [5]	fold change of Tryptamine concentration [6]	fold change of Tryptamine concentration [7]	fold change of Putrescine concentration [8]	fold change of Putrescine concentration [9]	fold change of Cadaverine concentration [10]	fold change of Cadaverine concentration [11]	fold change of 2-Phenylethylamine concentration [12]
CCCCc1oc2ccccc2c1C(=O)c1cc(I)c(OCCN(CC)CC)c(I)c1 [Amiodarone hydrochloride] (20 µM)	1.17	1.02	0.991	0.65	1.06 (inactive)	1.1 (inactive)	0.75 (active)	0.96 (inactive)	1.02 (inactive)	1.04 (inactive)	0.985 (inactive)	0.89 (inactive)
NCC[C@H](O)C(=O)N[C@@H]1C[C@H](N)[C@@H](O[C@H]2O[C@H](CN)[C@@H](O)[C@H](O)[C@H]2O)[C@H](O)[C@H]1O[C@H]1O[C@H](CO)[C@@H](O)[C@H](N)[C@H]1O [Amikacin hydrate] (20 µM)	0.793	0.983	0.78	0.735	0.601 (active)	0.812 (inactive)	0.911 (inactive)	1 (inactive)	0.992 (inactive)	0.922 (inactive)	0.982 (inactive)	0.972 (inactive)
Nc1ccc(S(=O)(=O)Nc2ccnn2-c2ccccc2)cc1 [Sulfaphenazole] (20 µM)	1.01	1.11	1.04	1.11	0.99 (inactive)	0.977 (inactive)	0.994 (inactive)	1.04 (inactive)	1.03 (inactive)	1.04 (inactive)	1.02 (inactive)	0.95 (inactive)
O=C1NCC2(CCN(CCc3ccccc3)CC2)O1 [Fenspiride hydrochloride] (20 µM)	1.08	0.982	1.05	1.03	0.89 (inactive)	1.02 (inactive)	1.03 (inactive)	0.98 (inactive)	0.973 (inactive)	0.994 (inactive)	1.02 (inactive)	0.988 (inactive)
COc1cc(C(=O)NCc2ccc(OCCN(C)C)cc2)cc(OC)c1OC [Trimethobenzamide hydrochloride] (20 µM)	1.13	1.08	0.972	1.04	0.877 (inactive)	1.12 (inactive)	1.04 (inactive)	1.05 (inactive)	0.835 (inactive)	1.02 (inactive)	0.903 (inactive)	1.05 (inactive)
CNC(=C[N+](=O)[O-])NCCSCc1csc(CN(C)C)n1 [Nizatidine] (20 µM)	1.13	1.02	1.01	1.09	1.04 (inactive)	0.99 (inactive)	0.971 (inactive)	0.988 (inactive)	1.03 (inactive)	0.984 (inactive)	1 (inactive)	0.954 (inactive)
CCOc1cc(CC(=O)N[C@@H](CC(C)C)c2ccccc2N2CCCCC2)ccc1C(=O)O [Repaglinide] (20 µM)	1.11	1.2	0.993	0.81	0.982 (inactive)	1.18 (inactive)	1.09 (inactive)	1.14 (inactive)	0.966 (inactive)	1.01 (inactive)	1.03 (inactive)	1.13 (inactive)
CO/N=C(\C(=O)N[C@@H]1C(=O)N2C(C(=O)O)=C(COC(C)=O)CS[C@H]12)c1csc(N)n1 [Cefotaxime sodium salt] (20 µM)	0.00126	0.00374	0.601	0.2	0.733 (inactive)	0.0286 (active)	0.0769 (active)	0.143 (active)	0.729 (inactive)	0.574 (active)	1.02 (inactive)	0.055 (active)
Nc1ccn([C@H]2CC[C@@H](CO)O2)c(=O)n1 [Zalcitabine] (20 µM)	1.05	1.04	0.995	0.997	1.03 (inactive)	1.02 (inactive)	1.04 (inactive)	1.09 (inactive)	0.978 (inactive)	0.975 (inactive)	0.997 (inactive)	1.02 (inactive)
CN(C)CCC=C1c2ccccc2C=Cc2ccccc21 [Cyclobenzaprine hydrochloride] (20 µM)	0.862	1.01	0.985	0.869	1.06 (inactive)	1.19 (inactive)	0.915 (inactive)	0.987 (inactive)	1 (inactive)	1.01 (inactive)	0.985 (inactive)	0.921 (inactive)
COC(=O)Nc1nc2cc(C(=O)c3ccccc3)ccc2[nH]1 [Mebendazole] (20 µM)	1.04	1	1.11	0.629	0.962 (inactive)	0.982 (inactive)	1.01 (inactive)	1.03 (inactive)	0.987 (inactive)	0.998 (inactive)	1 (inactive)	1.03 (inactive)
CCCCc1ncc(/C=C(\Cc2cccs2)C(=O)O)n1Cc1ccc(C(=O)O)cc1 [Eprosartan mesylate] (20 µM)	1.06	1.06	1.16	0.916	0.882 (inactive)	1.08 (inactive)	0.998 (inactive)	0.975 (inactive)	1 (inactive)	0.963 (inactive)	1.03 (inactive)	1.02 (inactive)
CC(C)NNC(=O)c1ccncc1 [Iproniazide phosphate] (20 µM)	1.05	1.13	1.09	1.06	0.977 (inactive)	1.06 (inactive)	1 (inactive)	1.13 (inactive)	1.01 (inactive)	0.987 (inactive)	1 (inactive)	0.994 (inactive)
Nc1ccc(S(=O)(=O)Nc2ccc(Cl)nn2)cc1 [Sulfachloropyridazine] (20 µM)	1.03	0.966	1.05	0.974	0.939 (inactive)	1.01 (inactive)	1.04 (inactive)	0.964 (inactive)	0.976 (inactive)	0.962 (inactive)	1.01 (inactive)	1.14 (inactive)
CC[N+](CC)(CC)CCC(O)(c1ccccc1)C1CCCCC1 (stereo unspecified) [Tridihexethyl chloride] (20 µM)	0.911	1	1.01	1.16	0.955 (inactive)	1.17 (inactive)	1.06 (inactive)	0.812 (inactive)	0.975 (inactive)	0.857 (inactive)	1.02 (inactive)	1.03 (inactive)
CCN(CC)CCCC(C)Nc1ccnc2cc(Cl)ccc12 (stereo unspecified) [Chloroquine diphosphate] (20 µM)	1.07	0.965	0.996	0.941	1.04 (inactive)	1.1 (inactive)	1.03 (inactive)	0.939 (inactive)	1.02 (inactive)	0.962 (inactive)	0.985 (inactive)	1.02 (inactive)
Nc1nc(=O)c2c([nH]1)NC[C@@H](CNc1ccc(C(=O)N[C@@H](CCC(=O)O)C(=O)O)cc1)N2C=O [Folinic acid calcium salt] (20 µM)	0.975	0.979	0.993	0.963	0.976 (inactive)	1.02 (inactive)	0.944 (inactive)	1.05 (inactive)	0.998 (inactive)	0.962 (inactive)	0.999 (inactive)	0.882 (inactive)
CCCc1cc(C(N)=S)ccn1 [Prothionamide] (20 µM)	1.09	1.15	0.999	0.999	1.01 (inactive)	0.998 (inactive)	0.977 (inactive)	1.18 (inactive)	0.982 (inactive)	1.01 (inactive)	0.999 (inactive)	0.946 (inactive)
CCc1oc2ccccc2c1C(=O)c1cc(Br)c(O)c(Br)c1 [Benzbromarone] (20 µM)	0.813	0.959	0.986	0.873	0.958 (inactive)	0.706 (active)	0.722 (active)	0.989 (inactive)	0.994 (inactive)	1.04 (inactive)	0.998 (inactive)	0.763 (active)
C[C@H](CC[C@@H](O[C@@H]1O[C@H](CO[C@@H]2O[C@H](CO)[C@@H](O)[C@H](O)[C@H]2O)[C@@H](O)[C@H](O)[C@H]1O[C@@H]1O[C@H](CO)[C@@H](O)[C@H](O)[C@H]1O)C(C)(C)O)[C@H]1CC[C@@]2(C)[C@@H]3CC=C4[C@@H](CC[C@H](O[C@@H]5O[C@H](CO[C@@H]6O[C@H](CO)[C@@H](O)[C@H](O)[C@H]6O)[C@@H](O)[C@H](O)[C@H]5O)C4(C)C)[C@]3(C)[C@H](O)C[C@]12C [Mogroside V] (50 µM)	0.958	0.906	1	1.22	1.03 (inactive)	1.12 (inactive)	0.979 (inactive)	0.939 (inactive)	1 (inactive)	1.11 (inactive)	1.02 (inactive)	0.964 (inactive)
COc1ccc(C(=O)CC(=O)c2ccc(C(C)(C)C)cc2)cc1 [Avobenzone] (20 µM)	0.839	0.95	0.975	0.891	1.01 (inactive)	0.932 (inactive)	1.02 (inactive)	0.998 (inactive)	0.993 (inactive)	1.05 (inactive)	0.988 (inactive)	1.08 (inactive)
Nc1nc2n[nH]nc2c(=O)[nH]1 [Azaguanine-8] (20 µM)	0.886	1.05	1.01	0.846	1.04 (inactive)	0.988 (inactive)	0.924 (inactive)	1.01 (inactive)	0.968 (inactive)	1.01 (inactive)	1.03 (inactive)	0.882 (inactive)
CC(=O)OCC(=O)[C@@]12OC(C)(C)O[C@@H]1C[C@H]1[C@@H]3C[C@H](F)C4=CC(=O)C=C[C@]4(C)[C@@]3(F)[C@@H](O)C[C@@]12C [Fluocinonide] (20 µM)	0.81	0.961	0.997	0.976	1 (inactive)	1.07 (inactive)	0.936 (inactive)	0.978 (inactive)	1 (inactive)	0.972 (inactive)	0.988 (inactive)	0.911 (inactive)
